Experimental data taken from PubChem BioAssay (NCATS).
Inconclusive results are not listed. Active and inactive are the calls of the source. Unless noted, the call rests on the fitted dose curve; in most records, active means well fitted curve in the direction sought with a large enough effect; inconclusive means small, poorly fitted or top-dose-only effect, or another doubt; inactive means no such curve, though single readings can be large; an effect the other way counts as inactive or inconclusive.

Columns and labels:
[1] = AP1 Signaling Pathway (AID 357; active means well fitted curve in either direction with a large enough effect, not every such curve was filed as active;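 further: ME-180 reporter cells stimulated with EGF at its EC50 level; on the % scale 0 is the no-effect control and ±100 the full control effect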)
Method in brief: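 Modulation of EGF-driven AP-1 transcription was assessed with a beta-lactamase reporter in ME-180 cells. Compound and EC50 EGF were co-incubated 5 hours at 37 °C before 2.5-hour CCF4 loading at room temperature and dual-emission reading.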

[2] = target: Cytochrome P450 1A2 (Homo sapiens) (UniProt P05177); assay: p450-cyp1a2 (AID 410; calls by dose curve; further: potency means the concentration at half of the fitted maximal effect;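 on activity change, negative = inhibition: -100% = full effect of reference inhibitor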)
Cytochrome P450 1A2 (Homo sapiens), sequence (P05177 whole entry, looked up): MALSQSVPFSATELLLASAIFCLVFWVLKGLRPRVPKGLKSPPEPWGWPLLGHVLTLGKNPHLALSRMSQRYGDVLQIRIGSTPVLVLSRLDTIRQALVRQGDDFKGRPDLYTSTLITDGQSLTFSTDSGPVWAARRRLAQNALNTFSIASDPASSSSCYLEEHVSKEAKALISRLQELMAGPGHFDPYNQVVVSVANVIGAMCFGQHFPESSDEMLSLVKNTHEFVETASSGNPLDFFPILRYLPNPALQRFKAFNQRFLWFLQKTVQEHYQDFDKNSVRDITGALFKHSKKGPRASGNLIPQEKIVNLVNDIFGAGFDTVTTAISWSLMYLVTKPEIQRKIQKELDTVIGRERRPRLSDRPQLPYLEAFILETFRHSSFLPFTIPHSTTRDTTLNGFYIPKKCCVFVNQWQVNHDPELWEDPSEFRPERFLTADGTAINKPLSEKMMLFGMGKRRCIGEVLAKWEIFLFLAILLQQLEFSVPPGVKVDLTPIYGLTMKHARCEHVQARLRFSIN
Method in brief: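 Luminescent readout of luciferin formed from Luciferin-ME by human CYP1A2; data normalized against complete inhibition by 57 uM furafylline. Enzyme 20nM, substrate 100uM at Km, 100mM KPO4 buffer, 60 min reaction at room temperature.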

[3] = NFAT Signaling Pathway (AID 444; active means well fitted curve in either direction with a large enough effect, not every such curve was filed as active;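 further: carbachol stimulus at about its EC50 of 1 µM final; on the % scale 0 is the no-effect control and ±100 the full control effect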); conditions: Jurkat NFAT-bla M1, carbachol, beta-lactamase ratio, 5 h; at 17.2 µM (top of the series) unless noted
Method in brief: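 Jurkat cells carrying an NFAT-driven β-lactamase reporter and co-transfected muscarinic M1 receptor were treated with compound plus carbachol (1 uM final, an EC50 level) for 5 h at 37 °C. CCF4 loading followed for 1 h at RT; 460/530 nm ratio gave %activity.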

[4] = Stat Signaling Pathway (AID 446; active means well fitted curve in either direction with a large enough effect, not every such curve was filed as active;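 further: ME-180 cervical cancer cells given 40 pM IL-6 alongside compound; SIE-controlled beta-lactamase reporter measured as 460/530 nm FRET emission ratio; on the % scale 0 is the no-effect control and ±100 the full control effect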)
Method in brief: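 ME-180 SIE-bla cells; overnight plating; cpd + IL-6 40 pM, 5 h, 37 C; LiveBLAzer 2.5 h RT; 460/530 nm emission ratio. Normalized to 300 pM IL-6 and 125 nM JAK inhibitor controls.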

[5] = target: Glucocorticoid receptor (Homo sapiens) (UniProt P04150); assay: GR-GFP Redistribution (AID 450;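 active means compounds whose dose series gives a full or clear partial fitted curve of increased nuclear translocation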; further: potency means the concentration at half of the fitted maximal effect); conditions: U2OS GR-GFP nuclear translocation, laser cytometry, 2 h
Glucocorticoid receptor (Homo sapiens), sequence (P04150 whole entry, looked up, the tested form may be a part): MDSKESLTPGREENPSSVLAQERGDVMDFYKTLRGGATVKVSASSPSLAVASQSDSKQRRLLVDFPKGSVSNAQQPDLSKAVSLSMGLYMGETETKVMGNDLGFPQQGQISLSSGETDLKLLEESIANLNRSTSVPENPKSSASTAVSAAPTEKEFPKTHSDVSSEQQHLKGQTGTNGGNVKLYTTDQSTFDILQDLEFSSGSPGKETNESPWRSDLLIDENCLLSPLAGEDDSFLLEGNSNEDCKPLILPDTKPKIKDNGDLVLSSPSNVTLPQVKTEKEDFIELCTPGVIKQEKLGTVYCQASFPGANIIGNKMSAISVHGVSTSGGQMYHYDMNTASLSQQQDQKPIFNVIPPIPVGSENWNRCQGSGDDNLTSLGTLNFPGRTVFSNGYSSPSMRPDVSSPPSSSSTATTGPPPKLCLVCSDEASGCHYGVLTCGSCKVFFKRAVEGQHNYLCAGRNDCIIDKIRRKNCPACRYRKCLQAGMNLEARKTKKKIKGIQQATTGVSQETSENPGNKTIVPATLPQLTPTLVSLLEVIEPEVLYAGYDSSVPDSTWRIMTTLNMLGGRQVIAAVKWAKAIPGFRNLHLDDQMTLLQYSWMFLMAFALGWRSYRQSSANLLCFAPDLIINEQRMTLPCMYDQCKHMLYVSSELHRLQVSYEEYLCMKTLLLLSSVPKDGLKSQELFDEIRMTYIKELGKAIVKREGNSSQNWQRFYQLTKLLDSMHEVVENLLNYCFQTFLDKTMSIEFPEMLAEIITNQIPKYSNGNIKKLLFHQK

[6] = target: Glucocorticoid receptor (Homo sapiens) (UniProt P04150); assay: GR-EFC Redistribution (AID 451; calls by dose curve; further: potency means the concentration at half of the fitted maximal effect); conditions: CHO-K1 GR-EFC translocation, beta-gal luminescence, 2 h
Method in brief: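 CHO-K1 cells stably expressing nuclear-localized β-gal enzyme acceptor and GR fused C-terminally to the enzyme donor fragment; ligand-driven nuclear translocation restores β-gal by complementation. Compounds titrated up to 46 uM final, 2 h at 37 °C; luminescence read.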

[7] = target: Mitogen-activated protein kinase 10 (Mus musculus) (UniProt Q61831); assay: JNK3 AlphaScreen Assay (AID 530; active means well fitted curve in either direction with a large enough effect, not every such curve was filed as active;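 further: kinase came from lysate of stimulated human HepG2 cells; signal reports phosphorylation of biotinylated GST-cJun 1-79 at Ser73 with 10 µM ATP; on the % scale 0 is the no-effect control and ±100 the full control effect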)
Method in brief: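 Inhibitors reduce antibody binding to phosphorylated biotin-cJun, lowering AlphaScreen luminescence. Lysates from HepG2 cells pre-activated by IL-1beta plus TNF-alpha supplied JNK3; compounds were titrated.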

[8] = target: 3',5'-cyclic-AMP phosphodiesterase 4B (Homo sapiens) (UniProt Q07343); assay: qHTS Assay for Inhibitors of PDE-IV (AID 607; active means well fitted activation curve with a large enough effect in the main read-out, with a control signal flat, not every such curve was filed as active; further: % of control where 0% means no effect)
3',5'-cyclic-AMP phosphodiesterase 4B (Homo sapiens), sequence (Q07343 whole entry, looked up): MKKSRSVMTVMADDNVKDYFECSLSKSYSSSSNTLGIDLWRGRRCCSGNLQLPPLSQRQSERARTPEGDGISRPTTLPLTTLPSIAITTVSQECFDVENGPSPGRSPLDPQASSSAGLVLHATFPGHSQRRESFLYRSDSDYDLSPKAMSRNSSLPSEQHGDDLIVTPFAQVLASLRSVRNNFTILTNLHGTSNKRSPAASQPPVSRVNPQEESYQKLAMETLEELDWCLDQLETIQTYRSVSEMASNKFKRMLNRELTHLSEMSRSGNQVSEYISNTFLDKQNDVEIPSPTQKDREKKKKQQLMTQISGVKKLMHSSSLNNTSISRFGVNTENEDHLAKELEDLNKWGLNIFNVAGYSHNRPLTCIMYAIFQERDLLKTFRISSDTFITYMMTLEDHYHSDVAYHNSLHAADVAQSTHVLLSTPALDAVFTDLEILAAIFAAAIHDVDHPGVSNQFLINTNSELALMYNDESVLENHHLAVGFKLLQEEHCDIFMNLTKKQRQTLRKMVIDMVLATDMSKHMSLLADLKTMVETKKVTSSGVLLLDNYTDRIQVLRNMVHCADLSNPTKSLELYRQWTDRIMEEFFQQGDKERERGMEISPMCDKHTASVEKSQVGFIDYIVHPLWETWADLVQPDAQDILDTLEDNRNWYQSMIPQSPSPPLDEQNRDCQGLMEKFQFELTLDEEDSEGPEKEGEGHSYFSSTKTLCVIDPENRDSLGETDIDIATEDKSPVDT
Method in brief: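 ACTOne HEK293 cells carry a modified cAMP-gated CNG channel and express endogenous PDE4; plated 1000 cells/well, compounds up to 22.9 uM final. Membrane-potential dye fluorescence (ex 535/em 590) was read; parental cells received 10 uM forskolin + 100 uM RO 20-1724.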

[9] = qHTS Assay for Lipid Storage Modulators (AID 1519; calls by dose curve); conditions: Drosophila S3 cells, BODIPY lipid droplet/cell ratio, laser cytometry, cells loaded with oleic acid
Method in brief: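 Cells seeded at 5,000 per well were treated with compounds over a concentration series and loaded with oleic acid (400 uM, as added). Lipid droplet fluorescence (488 nm excitation, 500-530 nm channel) was read by laser-scanning cytometry and normalized to 20 uM Triacsin C.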

[10] = target: Ubiquitin carboxyl-terminal hydrolase 1 (Homo sapiens) (UniProt O94782); assay: Inhibitors of USP1/UAF1: Pilot qHTS (AID 504865);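 further: rhodamine fluorescence freed from ubiquitin-rhodamine substrate followed over time; top concentration of the series differs between compounds; on the % scale 0 is the no-effect control and ±100 the full control effect; nearly all actives have a fitted effect of over 35% in size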
Ubiquitin carboxyl-terminal hydrolase 1 (Homo sapiens), sequence (O94782 whole entry, looked up): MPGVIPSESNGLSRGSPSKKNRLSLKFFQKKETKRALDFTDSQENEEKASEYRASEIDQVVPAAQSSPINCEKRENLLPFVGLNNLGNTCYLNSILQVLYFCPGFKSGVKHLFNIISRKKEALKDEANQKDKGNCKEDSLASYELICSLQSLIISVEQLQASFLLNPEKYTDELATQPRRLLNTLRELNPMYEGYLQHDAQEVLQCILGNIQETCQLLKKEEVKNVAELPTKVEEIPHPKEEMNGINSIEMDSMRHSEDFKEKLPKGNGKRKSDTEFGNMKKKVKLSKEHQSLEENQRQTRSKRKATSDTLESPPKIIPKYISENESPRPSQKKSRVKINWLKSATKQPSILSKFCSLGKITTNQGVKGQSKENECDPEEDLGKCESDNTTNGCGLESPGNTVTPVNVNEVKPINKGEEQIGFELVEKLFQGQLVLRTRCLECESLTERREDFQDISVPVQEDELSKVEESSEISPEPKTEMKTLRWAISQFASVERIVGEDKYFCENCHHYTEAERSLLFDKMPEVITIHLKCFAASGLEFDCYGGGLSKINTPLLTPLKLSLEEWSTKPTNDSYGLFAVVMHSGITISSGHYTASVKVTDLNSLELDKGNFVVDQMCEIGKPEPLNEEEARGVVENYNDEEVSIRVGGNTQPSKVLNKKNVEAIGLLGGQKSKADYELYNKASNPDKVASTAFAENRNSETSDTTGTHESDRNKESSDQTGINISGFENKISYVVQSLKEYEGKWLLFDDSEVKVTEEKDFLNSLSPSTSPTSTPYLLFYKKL
Method in brief: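 USP1/UAF1 complex (1nM) preincubated with compound 15 min at room temperature, then Ub-Rho substrate (150nM final) added. Fluorescence read kinetically at 480/540 nm, 6 reads every 60 seconds. Buffer: 50mM HEPES pH 7.8, 0.5mM EDTA, 0.1 mg/ml BSA, 1mM TCEP, 0.01% Tween-20.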

[11] = target: ATP-dependent 6-phosphofructokinase (Trypanosoma brucei brucei) (UniProt O15648); assay: qHTS Assay to Find Inhibitors of T. brucei phosphofructokinase: hit validation (AID 492961)
ATP-dependent 6-phosphofructokinase (Trypanosoma brucei brucei), sequence (O15648 whole entry, looked up): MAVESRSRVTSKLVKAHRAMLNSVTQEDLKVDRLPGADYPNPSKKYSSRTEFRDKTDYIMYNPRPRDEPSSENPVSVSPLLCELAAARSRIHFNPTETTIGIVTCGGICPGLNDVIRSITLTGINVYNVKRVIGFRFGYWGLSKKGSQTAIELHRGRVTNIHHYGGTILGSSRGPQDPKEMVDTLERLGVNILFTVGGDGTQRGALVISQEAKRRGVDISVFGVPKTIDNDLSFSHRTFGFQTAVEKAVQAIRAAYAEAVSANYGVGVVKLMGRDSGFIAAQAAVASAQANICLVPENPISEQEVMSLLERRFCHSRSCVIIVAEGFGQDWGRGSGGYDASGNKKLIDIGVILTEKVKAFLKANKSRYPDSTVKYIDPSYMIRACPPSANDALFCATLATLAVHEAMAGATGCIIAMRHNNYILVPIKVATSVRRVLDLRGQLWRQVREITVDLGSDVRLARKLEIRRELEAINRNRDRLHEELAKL
Method in brief: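 Reaction: 0.1 M triethanolamine pH 8.0, 5 mM MgCl2, F6P 0.5 mM, ATP 0.1 mM, PFK 1.25 nM, 45 min RT. Read-out: ADP-Glo luminescence. Analysis: concentration-response fits, classed by r2 and efficacy.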

[12] = qHTS profiling for inhibitors of Plasmodium falciparum proliferation (AID 504749); further: nearly all actives have a fitted effect of over 60% in size; further: potency means the concentration at half of the fitted maximal effect;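 on activity, negative = inhibition: 0% = DMSO vehicle and full inhibition = artemisinin control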; conditions: P. falciparum in erythrocytes, SYBR Green DNA, 72 h
Method in brief: (§1)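 Parasite proliferation within erythrocytes, 72 h exposure. Endpoint: SYBR Green I fluorescence after overnight lysis at room temperature. Controls: 0.29 uM artemisinin, DMSO.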

C2A = assay: as above; conditions: P. falciparum in erythrocytes, SYBR Green DNA, 72 h; series mostly up to 12.8 µM
Method in brief: as §1

CP191 = assay: as above; conditions: P. falciparum in erythrocytes, SYBR Green DNA, 72 h; series mostly up to 12.8 µM
Method in brief: as §1

CP217 = assay: as above; conditions: P. falciparum in erythrocytes, SYBR Green DNA, 72 h; series mostly up to 12.8 µM
Method in brief: as §1

CP250 = assay: as above; conditions: P. falciparum in erythrocytes, SYBR Green DNA, 72 h; series mostly up to 12.8 µM
Method in brief: as §1

CP256 = assay: as above; conditions: P. falciparum in erythrocytes, SYBR Green DNA, 72 h; series mostly up to 12.8 µM
Method in brief: as §1

FAB9 = assay: as above; conditions: P. falciparum in erythrocytes, SYBR Green DNA, 72 h; series mostly up to 12.8 µM
Method in brief: as §1

JCK = assay: as above; conditions: P. falciparum in erythrocytes, SYBR Green DNA, 72 h; series mostly up to 12.8 µM
Method in brief: as §1

SC27B = assay: as above; conditions: P. falciparum in erythrocytes, SYBR Green DNA, 72 h; series mostly up to 12.8 µM
Method in brief: as §1

[13] = measured here: cell count channel max response
[14] = measured here: lipid channel max response
[15] = at 12.8 µM (top of the series), parasite line B
[16] = at 12.8 µM (top of the series), parasite line A

CN(C)/N=N\c1nc[nH]c1C(N)=O
7.48%: max response [9, 14]
10.1%: max response [9, 13]
inactive: outcome [1] | Potency [2] | activity change, negative = inhibition [3] 3.5% | outcome [4] | Potency [5] > 20.6 µM | Potency [6] > 20.6 µM | Potency [7] | outcome [8] | activity change, negative = inhibition ([9]; at 25.7 µM (top of the series)) 0.337% | Potency [10]

C=C1C[C@@]23C[C@@]1(O)CC[C@@H]2[C@]12C=C[C@@H](O)[C@](C)(C(=O)O1)[C@@H]2[C@@H]3C(=O)O
inactive: activity change, negative = inhibition ([9]; at 57.5 µM (top of the series)) -1.64%
0.595%: max response [9, 14]
0.496%: max response [9, 13]

C[C@]12C=CC(=O)C=C1CC[C@@H]1[C@H]3C[C@@H](O)[C@](O)(C(=O)CO)[C@@]3(C)C[C@H](O)[C@]12F
active: Potency [5] 0.108 µM | Potency [6] 0.0827 µM
inactive: outcome [1] | Potency [2] | activity change, negative = inhibition [3] 7.24% | outcome [4] | Potency [7] | outcome [8] | activity change, negative = inhibition ([9]; at 25.7 µM (top of the series)) -1.03% | Potency [10]
6.57%: max response [9, 14]
6.41%: max response [9, 13]

C[C@@]12CC[C@H]3[C@@H](CCC4=CC(=O)CC[C@]43C)[C@H]1CC[C@H]2C(=O)CO
inactive: outcome [1] | Potency [2] | activity change, negative = inhibition [3] -6.24% | outcome [4] | Potency [6] > 20.6 µM | Potency [7] | activity change, negative = inhibition ([9]; at 25.7 µM (top of the series)) -5.79% | outcome [11] | activity, negative = inhibition [12, 15] 3.27% | Potency (C2A) | Potency (CP191) | Potency (CP217) | Potency (CP250) | Potency (CP256) | Potency (FAB9) | Potency (JCK) | Potency (SC27B)
-3.01%: max response [9, 13]
active: Potency [5] 0.0622 µM | Potency ([12]; parasite line A) 4.47 µM
-9.53%: max response [9, 14]

Clc1cnccn1
inactive: outcome [1] | Potency [2] | activity change, negative = inhibition [3] -22.8% | outcome [4] | Potency [5] > 20.6 µM | Potency [6] > 20.6 µM | Potency [7] | outcome [8] | activity change, negative = inhibition ([9]; at 25.7 µM (top of the series)) 2.5% | Potency [10]
8.49%: max response [9, 13]
10.5%: max response [9, 14]

CC(=O)[C@@]1(O)CC[C@H]2[C@H]3C[C@@H](C)C4=CC(=O)C=C[C@]4(C)[C@@]3(F)[C@@H](O)C[C@]21C
active: Potency [5] 0.00155 µM | Potency [6] 0.00821 µM
-19.8%: max response [9, 14]
inactive: outcome [1] | Potency [2] | activity change, negative = inhibition [3] 5.97% | outcome [4] | Potency [7] | outcome [8] | activity change, negative = inhibition ([9]; at 25.7 µM (top of the series)) -6.74% | outcome [11] | Potency [10] | activity, negative = inhibition [12, 16] -2.85% | activity, negative = inhibition [12, 15] -0.507% | Potency (C2A) | Potency (CP191) | Potency (CP217) | Potency (CP250) | Potency (CP256) | Potency (FAB9) | Potency (JCK) | Potency (SC27B)
-14.1%: max response [9, 13]

OC[C@@H](O)CN1CCN(c2ccccc2)CC1
inactive: outcome [1] | Potency [2] | activity change, negative = inhibition [3] 3.85% | outcome [4] | Potency [5] > 20.6 µM | Potency [6] > 20.6 µM | Potency [7] | outcome [8] | activity change, negative = inhibition ([9]; at 25.7 µM (top of the series)) 0.251% | Potency [10]
-7.93%: max response [9, 14]
-9.92%: max response [9, 13]

CN1C(=O)C[C@H](c2ccccc2)C1=O
-28%: max response [9, 13]
inactive: outcome [1] | Potency [2] | activity change, negative = inhibition [3] 35.9% | outcome [4] | Potency [5] > 20.6 µM | Potency [6] > 20.6 µM | Potency [7] | outcome [8] | activity change, negative = inhibition ([9]; at 25.7 µM (top of the series)) 0.325% | outcome [11] | Potency [10] | activity, negative = inhibition ([12]; at 28.7 µM (top of the series), parasite line B) -2.97% | Potency (C2A) | Potency (CP191) | Potency (CP217) | Potency (CP250) | Potency (CP256) | Potency (FAB9) | Potency (JCK) | Potency (SC27B)
-25.7%: max response [9, 14]

CC(=O)N(C[C@@H](C)C(=O)O)c1c(I)cc(I)c(N)c1I
3.33%: max response [9, 14]
2.03%: max response [9, 13]
inactive: outcome [1] | Potency [2] | activity change, negative = inhibition [3] -3.37% | outcome [4] | Potency [5] > 20.6 µM | Potency [6] > 20.6 µM | Potency [7] | outcome [8] | activity change, negative = inhibition ([9]; at 25.7 µM (top of the series)) 0.163% | outcome [11] | Potency [10] | activity, negative = inhibition [12, 16] 4.38% | activity, negative = inhibition [12, 15] 4.5% | Potency (C2A) | Potency (CP191) | Potency (CP217) | Potency (CP250) | Potency (CP256) | Potency (FAB9) | Potency (JCK) | Potency (SC27B)

O=C(Nc1ccccc1)OC[C@H](CN1CCCCC1)OC(=O)Nc1ccccc1
inactive: outcome [1] | activity change, negative = inhibition [3] -6.24% | outcome [4] | Potency [5] > 20.6 µM | Potency [6] > 20.6 µM | Potency [7] | outcome [8] | activity change, negative = inhibition ([9]; at 25.7 µM (top of the series)) -4.16% | outcome [11] | activity, negative = inhibition [12, 16] -1.15% | activity, negative = inhibition [12, 15] -2.24% | Potency (C2A) | Potency (CP191) | Potency (CP217) | Potency (CP250) | Potency (CP256) | Potency (FAB9) | Potency (JCK) | Potency (SC27B)
-5.88%: max response [9, 13]
active: Potency [2] 12.6 µM
-11%: max response [9, 14]

Nc1c2ccccc2nc2c(O)cccc12
-4.09%: max response [9, 14]
inactive: outcome [1] | activity change, negative = inhibition [3] -1.27% | outcome [4] | Potency [5] > 20.6 µM | Potency [6] > 20.6 µM | Potency [7] | outcome [8] | activity change, negative = inhibition ([9]; at 25.7 µM (top of the series)) -0.346% | Potency [10]
active: Potency [2] 6.31 µM
-4.58%: max response [9, 13]
